D2 ag-1 – agonists of human D2 dopamine receptor. HEK293 T-REx D2 cells, calcium flux agonist mode. P14416. AID 485358. activation, % at 2 µM. 0.53% of 340,000 active;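 active = activation over 3 SD above normal in the single-dose calcium agonist read, cut at about 30% in these data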; also: 0% is about no effect
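Calcium-flux readout, 1 cycle/sec over 180 s following compound pin transfer, in inducible HEK293 Trex D2 cells (force-coupled); dopamine controls included. Positive calcium responses during this window marked compounds as potential agonists.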
D2 ag-2 – activates the human D2 dopamine receptor. DiscoveRx PathHunter D2 beta-arrestin, luminescence, 90 min; 100% = 57 uM dopamine signal. activation, % (concentration not given with the values). 0.084% of 360,000 active; in the data active = activation above about 40%; inconclusive = between about 15% and that limit
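Agonist mode: compounds alone added to overnight-plated D2 PathHunter cells for 90 min at 37 C, with 57 uM final dopamine (EC100) defining full response. Beta-arrestin recruitment detected by chemiluminescent reagent, read after 1 h at ambient temperature.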
D2 antag – D2 dopamine receptor (human) antagonism; AID 485344; 2% of 340,000 active; inhibition, % at 10 µM; HEK293 TREx D2 cells, calcium flux, dopamine EC80; P14416; in the data active = inhibition above about 30%; inactive = below that, where a call was filed; also: 0% is about no effect
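Inhibition of EC80 dopamine-driven calcium flux, recorded kinetically, defines activity here; cells are a tetracycline-induced HEK293 T-REx line expressing force-coupled D2.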
D2 PAM-1 – positive allosteric modulators of human D2 dopamine receptor; P14416; HEK293 T-REx D2, calcium flux, EC20 dopamine potentiation; potentiation, % at 10 µM; 0.34% of 340,000 active;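 active = potentiation over 3 SD above the plate norm, cut at about 30% in these data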; also: 0% is about no effect
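Primary screen. Calcium kinetics in induced HEK293 T-REx D2 cells: compound pre-addition 180 s, EC20 dopamine, 180 s more.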
D2 PAM-2 – potentiates the human D2 dopamine receptor allosterically; 0.23% of 360,000 active; DiscoveRx D2 beta-arrestin cells, luminescence, 90 min; 100% = 57 uM dopamine signal; AID 624464; P14416; potentiation, % (concentration not given with the values); in the data active = potentiation above about 50%; inconclusive = mostly about 30% to 49%
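PathHunter D2 cells, attached overnight at 37 deg C, received compound in DMSO plus dopamine at EC20 (50 nM final) for 90 min at 37 deg C. Beta-arrestin recruitment was read as luminescence after 1 h with detection reagent at ambient temperature.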
D3 arrestin ag – activates human D3 dopamine receptor beta-arrestin recruitment. AID 720506. Potency, µM (top dose mostly 76.9 µM), for the others: at the highest dose activation, hits mostly activators. 4% of 2,300 active. shares compounds with D2 ag-1. DiscoveRx D3 beta-arrestin cells, luminescence, 90 min;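 also: potency is read from the fitted curve at half-maximal effect; 100% = dopamine control response; nearly all actives have a fitted effect of over 70% in size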
Target sequence (P35462 whole entry, looked up): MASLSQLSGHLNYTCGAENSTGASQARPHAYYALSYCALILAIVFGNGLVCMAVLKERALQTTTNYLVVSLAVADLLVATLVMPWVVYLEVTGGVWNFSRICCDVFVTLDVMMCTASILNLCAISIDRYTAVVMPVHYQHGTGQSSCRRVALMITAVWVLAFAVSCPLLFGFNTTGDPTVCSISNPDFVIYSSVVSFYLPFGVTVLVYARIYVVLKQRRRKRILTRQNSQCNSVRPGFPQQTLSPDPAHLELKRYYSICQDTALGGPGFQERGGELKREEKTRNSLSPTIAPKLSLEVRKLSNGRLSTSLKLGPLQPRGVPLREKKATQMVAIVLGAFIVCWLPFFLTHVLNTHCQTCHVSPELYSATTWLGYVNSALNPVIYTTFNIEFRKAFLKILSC
D2 ag-3 – activates human D2 dopamine receptor in D3 counterscreen; shares compounds with D2 ag-1; 5.9% of 2,300 active; AID 720507; DiscoveRx PathHunter D2 beta-arrestin, luminescence, 90 min; response scale: percent relative to full dopamine signal; Potency, µM (doses to about 76.9 µM), inactives show at the highest dose activation, actives largely listed as activators; also: potency is read from the fitted curve at half-maximal effect; % of control where 0% means no effect; nearly all actives have a fitted effect of over 70% in size
Starred values were filed as active, the others as inactive; ! = repeats disagree. Most compounds without a hit are left out; they make up all but 2.4% or so of the library. Unless noted, calls follow the shape of the dose curve; as a rule, active = well fitted activation curve with a large enough effect; inconclusive = small, poorly fitted or top-dose-only effect; inactive = flat fitted curve, though single readings scatter.

For Cc1cccc(NC(=O)c2ccc(-c3nc(CSc4ccccc4)c(C)o3)cc2)c1C the results were D2 ag-1 1 and D2 PAM-1 0.
For COc1cc(OC)c2ccc(=O)oc2c1C(CCN1CCN(c2ccccc2)CC1)c1ccc(N(C)C)cc1 (stereo unspecified) the results were D2 ag-1 53*, D2 ag-2 2, D2 antag 62*, D2 PAM-1 -15, D2 PAM-2 -20, D3 arrestin ag 1% and D2 ag-3 12%.
`CC(CCc1ccccc1)NCc1ccc(Cl)cc1Cl` (stereo unspecified) gave D2 ag-1 52*, D2 ag-2 14, D2 antag 45*, D2 PAM-1 -26, D2 PAM-2 1, D3 arrestin ag 16% and D2 ag-3 10%.
For Cc1cc(C)n2c(SCC(=O)N(C)C3CCS(=O)(=O)C3)nnc2n1 (stereo unspecified) the results were D2 ag-1 60*, D2 ag-2 -2, D2 antag 28, D2 PAM-1 -12, D2 PAM-2 -23, D3 arrestin ag 4% and D2 ag-3 6%.
`O=C(CN1CCN(c2ccccn2)CC1)Nc1ccc(F)c(F)c1` gave D2 ag-1 52*, D2 ag-2 inconclusive, D2 antag 18, D2 PAM-1 -18, D2 PAM-2 3, D3 arrestin ag inconclusive and D2 ag-3 16%.
For Cc1ccc(NC(=O)CN2CCN(c3ccccn3)CC2)c(Cl)c1 the results were D2 ag-1 0, D2 ag-2 -6, D2 antag -16, D2 PAM-1 2 and D2 PAM-2 -5.
Screening Cc1ccc(-c2nnn3c2nc(NCC(C)c2ccccc2)c2ccccc23)cc1 (stereo unspecified) returned D2 ag-1 0 and D2 PAM-1 4.
COc1ccc(C)c2sc(N(Cc3cccnc3)C(=O)CCc3ccccc3)nc12 was read as D2 PAM-1 13.
For CCOC(=O)N1CCN(CC(O)COCc2ccc(Cl)cc2)CC1 (stereo unspecified) the results were D2 ag-1 1, D2 ag-2 -1, D2 antag -8, D2 PAM-1 15 and D2 PAM-2 -11.
`O=C(CN1CCN(c2ccccn2)CC1)Nc1ccc(F)cc1F` gave D2 ag-1 59*, D2 ag-2 11, D2 antag 25, D2 PAM-1 -17, D2 PAM-2 -1, D3 arrestin ag 30% and D2 ag-3 inconclusive.
For O=[N+]([O-])c1cccc(CN2CCN(c3ncccn3)CC2)c1 the results were D2 ag-1 75*, D2 ag-2 inconclusive, D2 antag 29, D2 PAM-1 -17, D2 PAM-2 8, D3 arrestin ag 9% and D2 ag-3 inconclusive.
Nc1ccc(C(=O)c2cccs2)cc1[N+](=O)[O-] was read as D2 ag-1 0, D2 ag-2 -2, D2 antag 19, D2 PAM-1 7, D2 PAM-2 -15, D3 arrestin ag -4% and D2 ag-3 -5%.
Screening OC(COCC1COc2ccccc2O1)CN1CCN(c2ccccc2)CC1 (stereo unspecified) returned D2 ag-1 67*, D2 ag-2 inconclusive, D2 antag 60*, D2 PAM-1 -12, D2 PAM-2 -7, D3 arrestin ag inconclusive and D2 ag-3 inconclusive.
For COc1ccccc1CN(C)C(=O)CN1CCN(C(=O)c2cccs2)CC1 the results were D2 ag-1 72*, D2 ag-2 14, D2 antag 29, D2 PAM-1 -26, D2 PAM-2 12, D3 arrestin ag 9% and D2 ag-3 inconclusive.
O=C(Nc1nnc(S(=O)(=O)N2CCCCCC2)s1)c1ccccc1Cl was read as D2 ag-1 2, D2 ag-2 2, D2 PAM-1 4 and D2 PAM-2 -6.
N#CC(C(=O)OCc1ccccc1)c1nc2ccccc2nc1N1CCOCC1 (stereo unspecified) was read as D2 ag-1 5, D2 ag-2 -8, D2 antag 24, D2 PAM-1 8, D2 PAM-2 -5, D3 arrestin ag -25% and D2 ag-3 -7%.
CN1CCc2c(sc(/N=C/c3cc(C(C)(C)C)ccc3O)c2C#N)C1 was read as D2 ag-1 92*, D2 ag-2 43*, D2 antag 90*, D2 PAM-1 -23, D2 PAM-2 27, D3 arrestin ag 20% and D2 ag-3 inconclusive.
`Cn1c(SCC2CCCO2)nnc1-c1ccncc1` (stereo unspecified) gave D2 ag-1 0, D2 ag-2 1, D2 antag 7, D2 PAM-1 5 and D2 PAM-2 4.
`O=C(Nc1ccc(NC(=O)C2CC2)cn1)c1ccccc1Cl` gave D2 ag-1 0, D2 ag-2 -2, D2 antag 23, D2 PAM-1 9 and D2 PAM-2 2.
Screening O=C(CCSc1ccc(F)cc1)NNC(=O)c1ccccc1Cl returned D2 ag-1 0, D2 ag-2 5, D2 antag -19, D2 PAM-1 0, D2 PAM-2 -4, D3 arrestin ag -4% and D2 ag-3 1%.
For CCOc1ccc(CCNC(=O)c2cccc(-n3c(C)nc4cccnc43)c2C)cc1 the results were D2 ag-1 0 and D2 PAM-1 -6.
For Cc1cccc(N2CCN(CCCNc3ncnc4onc(-c5ccc(Cl)cc5)c34)CC2C)c1 (stereo unspecified) the results were D2 ag-1 0 and D2 PAM-1 4.
CCCN(CC(=O)Nc1ccc(Cl)cc1Cl)C(=O)/C=C/c1ccco1 was read as D2 ag-1 42*, D2 ag-2 1, D2 antag 17, D2 PAM-1 -17, D2 PAM-2 -17, D3 arrestin ag -3% and D2 ag-3 0%.
For COc1ccccc1NC(=O)CC12CC3CC(CC(Br)(C3)C1)C2 the results were D2 ag-1 1, D2 ag-2 1, D2 antag -2, D2 PAM-1 5 and D2 PAM-2 -4.
CCc1nnc(NC(=O)c2ccc(-c3ccc(C(C)=O)cc3)o2)s1 was read as D2 ag-1 -2, D2 ag-2 0, D2 antag 11, D2 PAM-1 -14, D2 PAM-2 -2, D3 arrestin ag -7% and D2 ag-3 -1%.
`O=C(CSc1nncs1)NNC(=O)c1ccco1` gave D2 ag-1 0, D2 ag-2 -4, D2 antag 0, D2 PAM-1 -5, D2 PAM-2 -4, D3 arrestin ag -1% and D2 ag-3 -1%.
